The nature of assay [1]: qHTS assay to identify small molecule agonists of the peroxisome proliferator-activated receptor delta (PPARd) signaling pathway - cell viability counter screen (AID 743211). Also: nearly all actives have a fitted effect of over 55% in size. Also: potency is read from the fitted curve at half-maximal effect. The procedure, abridged:
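Read-out: CellTiter-Glo luminescence, 30 min RT, measured in the same wells as the beta-lactamase reporter. Cells: GeneBLAzer PPAR delta UAS-bla HEK293H, 3000 cells/well, compound exposure 17 h at 37C.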
In general terms: qHTS replaces the single test concentration by a dilution series.

Assay [2] deals with Peroxisome proliferator-activated receptor delta (Homo sapiens) (UniProt Q03181). In words: qHTS assay to identify small molecule agonists of the peroxisome proliferator-activated receptor delta (PPARd) signaling pathway (AID 743212; calls by dose curve; also: potency is read from the fitted curve at half-maximal effect). The procedure, abridged:
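HEK293H UAS-bla reporter cells, human PPARd system; compounds delivered in DMSO after 5 h plating, then at 37 C. Beta-lactamase FRET read, 2 h RT substrate step.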

Assay [3] in a line: qHTS assay to identify small molecule antagonists of the peroxisome proliferator-activated receptor delta (PPARd) signaling pathway - cell viability counter screen (AID 743213). Also: nearly all actives have a fitted effect of over 50% in size. A digest of the protocol: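 Luminescence from CellTiter-Glo, added after the bla read and incubated 30 min at room temperature, gives viability of HEK293H PPARd-bla cells exposed to compounds for 17 h at 37 C with 300 nM L165041.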

Assay [4] deals with Peroxisome proliferator-activated receptor delta (Homo sapiens) (UniProt Q03181). In words: qHTS assay to identify small molecule antagonists of the peroxisome proliferator-activated receptor delta (PPARd) signaling pathway (AID 743215; active = well fitted inhibition curve with a large enough effect in the signal ratio in the repeat runs, not every such curve was filed as active; the % refers to the signal ratio;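 also: cells stimulated with agonist L165041 at 300 nM final during compound exposure; series mostly up to about 62 µM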). The procedure, abridged: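 Antagonist-mode beta-lactamase reporter screen: HEK293H cells with UAS-bla under PPARd control, stimulated by 300 nM L165041 (final) alongside test compound for 17 h at 37 C, then FRET fluorescence after 2 h substrate incubation.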

The target of assay [5] is Bile acid receptor (Homo sapiens) (UniProt Q96RI1). In words: qHTS assay to identify small molecule antagonists of the farnesoid-X-receptor (FXR) signaling pathway (AID 743217; active = well fitted inhibition curve with a large enough effect in the signal ratio in the repeat runs, not every such curve was filed as active; the % refers to the signal ratio; also: potency is read from the fitted curve at half-maximal effect). The procedure, abridged:
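Beta-lactamase reporter under UAS control in HEK 293T cells; compound exposure 16 h at 37 °C in the presence of chenodeoxycholic acid (50 uM final); signal from B/G FRET substrate after 2 h at room temperature.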

The nature of assay [6]: qHTS assay to identify small molecule agonists of the farnesoid-X-receptor (FXR) signaling pathway - cell viability counter screen (AID 743218). Also: nearly all actives have a fitted effect of over 45% in size. Also: potency is read from the fitted curve at half-maximal effect. A digest of the protocol:
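In GeneBLAzer FXR-UAS-bla HEK 293T cells, compounds act for 16 h at 37 C. Cell viability is then scored in the reporter wells by CellTiter-Glo, 30 min at RT, luminescence.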

The nature of assay [7]: qHTS assay to identify small molecule antagonists of the farnesoid-X-receptor (FXR) signaling pathway - cell viability counter screen (AID 743221; active = well fitted cell-killing curve with a large enough effect in the repeat runs, not every such curve was filed as active; also: nearly all actives have a fitted effect of over 50% in size). A digest of the protocol: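 HEK 293T FXR-bla cells, 5 h pre-incubation; compound + CDCA 50 uM final, 16 h, 37 C; beta-lactamase FRET read first, then CellTiter-Glo luminescence, 30 min RT.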
For assay [8], the target named is Vitamin D3 receptor (Homo sapiens) (UniProt P11473). In words: qHTS assay to identify small molecule antagonists of the vitamin D receptor (VDR) signaling pathway (AID 743223; active = well fitted inhibition curve with a large enough effect in the signal ratio in the repeat runs, not every such curve was filed as active; the % refers to the signal ratio). A digest of the protocol:
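Beta-lactamase reporter read-out: FRET substrate fluorescence after 2 h at room temperature, following 16 h exposure of VDR-bla cells to test compound plus 3 nM (final) 1alpha,25-dihydroxyvitamin D3 agonist at 37C.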

For assay [9], the target named is Bile acid receptor (Homo sapiens) (UniProt Q96RI1). Kind of assay: qHTS assay to identify small molecule agonists of the farnesoid-X-receptor (FXR) signaling pathway (AID 743220; active = well fitted activation curve with a large enough effect in the signal ratio in the repeat runs, not every such curve was filed as active; the % refers to the signal ratio; also: potency is read from the fitted curve at half-maximal effect). A digest of the protocol: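 Beta-lactamase reporter under UAS control in GeneBLAzer FXR HEK 293T cells (5000/well) measured with LiveBLAzer FRET substrate after 2 h at room temperature. Compound exposure lasted 16 h at 37C.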

For assay [10], the target named is Vitamin D3 receptor (Homo sapiens) (UniProt P11473). Kind of assay: qHTS assay to identify small molecule agonists of the vitamin D receptor (VDR) signaling pathway (AID 743222; calls by dose curve; also: potency is read from the fitted curve at half-maximal effect). The procedure, abridged:
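Agonist activity measured in VDR-bla reporter cells. Exposure 16 h, 37C, 5% CO2; detection by B/G FRET substrate, 2 h RT.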

Inconclusive results are not listed. Unmarked numbers belong to inactive results. Calls of active or inactive are those of the source. Unless noted, calls follow the shape of the dose curve; as a rule, active = well fitted curve in the direction sought with a large enough effect in the repeat runs; inconclusive = weak or mixed curves; inactive = no such curve, though single readings can be large; an effect the other way counts as inactive or inconclusive.

Peroxisome proliferator-activated receptor delta (Homo sapiens), sequence (Q03181 whole entry, looked up): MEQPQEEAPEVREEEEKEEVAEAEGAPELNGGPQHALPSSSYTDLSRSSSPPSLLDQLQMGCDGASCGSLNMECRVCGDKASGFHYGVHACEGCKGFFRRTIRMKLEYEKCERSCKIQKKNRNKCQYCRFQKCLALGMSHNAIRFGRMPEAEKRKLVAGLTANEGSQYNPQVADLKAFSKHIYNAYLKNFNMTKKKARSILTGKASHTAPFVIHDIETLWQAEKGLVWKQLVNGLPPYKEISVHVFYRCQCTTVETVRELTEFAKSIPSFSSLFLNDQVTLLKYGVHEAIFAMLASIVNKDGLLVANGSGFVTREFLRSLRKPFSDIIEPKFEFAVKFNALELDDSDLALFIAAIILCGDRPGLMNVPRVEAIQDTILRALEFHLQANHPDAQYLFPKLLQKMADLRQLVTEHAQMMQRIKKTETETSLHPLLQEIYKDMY
Vitamin D3 receptor (Homo sapiens), sequence (P11473 whole entry, looked up): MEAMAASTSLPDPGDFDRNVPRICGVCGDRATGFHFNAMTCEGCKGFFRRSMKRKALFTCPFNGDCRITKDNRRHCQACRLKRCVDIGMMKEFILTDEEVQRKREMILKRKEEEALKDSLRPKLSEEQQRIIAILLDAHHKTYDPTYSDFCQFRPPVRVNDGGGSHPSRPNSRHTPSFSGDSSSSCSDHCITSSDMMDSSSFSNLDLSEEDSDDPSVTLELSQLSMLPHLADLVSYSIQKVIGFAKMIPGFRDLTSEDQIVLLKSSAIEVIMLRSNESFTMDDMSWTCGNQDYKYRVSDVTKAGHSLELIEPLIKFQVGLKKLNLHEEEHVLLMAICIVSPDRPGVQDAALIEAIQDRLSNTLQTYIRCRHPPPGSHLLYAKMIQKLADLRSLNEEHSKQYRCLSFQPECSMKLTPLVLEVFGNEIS
Bile acid receptor (Homo sapiens), sequence (Q96RI1 whole entry, looked up): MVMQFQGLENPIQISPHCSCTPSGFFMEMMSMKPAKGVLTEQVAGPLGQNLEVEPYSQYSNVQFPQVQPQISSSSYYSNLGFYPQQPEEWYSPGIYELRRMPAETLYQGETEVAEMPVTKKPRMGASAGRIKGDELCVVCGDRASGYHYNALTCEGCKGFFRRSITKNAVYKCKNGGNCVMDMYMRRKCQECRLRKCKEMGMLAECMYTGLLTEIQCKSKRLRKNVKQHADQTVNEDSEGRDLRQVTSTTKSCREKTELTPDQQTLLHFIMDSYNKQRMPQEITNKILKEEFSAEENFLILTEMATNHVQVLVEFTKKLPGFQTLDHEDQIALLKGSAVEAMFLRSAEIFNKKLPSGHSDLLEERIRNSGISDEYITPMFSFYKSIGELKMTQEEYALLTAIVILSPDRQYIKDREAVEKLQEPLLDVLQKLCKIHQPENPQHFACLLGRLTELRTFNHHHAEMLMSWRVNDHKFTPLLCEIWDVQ

As to `Cc1cc(-n2nc3ccc(Cl)cc3n2)c(O)c(C(C)(C)C)c1`, the Potency result in [1], in [2], in assay [3], in assay [4], in assay [5] and in assay [6] was “inactive” throughout. Moreover, the Potency result in assay [7] and in assay [8] was “inactive” each time.

With `Cc1ccc(C(=O)O)cc1`, the Potency result in assay [1], in assay [2], in assay [3], in [4], in [5] and in [6] was “inactive” each time. Further, the Potency entry in assay [9] and in assay [7] was “inactive” in each case.

Regarding `C[C@@H](O)[C@H](N)C(=O)O`, the Potency entry in [1], in assay [2], in assay [3], in [4], in [5] and in [6] was “inactive” in each case. Besides, the Potency result in assay [9] and in [7] was “inactive” in each case.

Take `CCCCC/C=C\C/C=C\CCCCCCCC(=O)O`: the Potency result in assay [1], in assay [2], in [3], in [4], in assay [5] and in assay [9] was “inactive” in each case. In addition, the Potency result in assay [7] is “inactive”.

Consider `CCC(COC(=O)CCS)(COC(=O)CCS)COC(=O)CCS`, for which the Potency entry in [1], in assay [2], in [3], in [4], in [5] and in [9] was “inactive” in each case. For the same compound, the Potency result in assay [10] and in [8] was “inactive” each time.

Take `CCCCNS(=O)(=O)c1ccc(C)cc1`: the Potency result in [1], in [2], in [3], in assay [4] and in assay [6] was “inactive” throughout.

Consider `C#Cc1ccc(-c2ccccc2F)cc1`, for which the Potency result in assay [1], in [2], in assay [3], in assay [4], in [5] and in [6] was “inactive” each time. Moreover, the Potency entry in [9] and in assay [7] was “inactive” in each case.

Turning to `O=C(/C=C/c1ccccc1)OC/C=C/c1ccccc1`, the Potency result in assay [1], in assay [2], in [3], in assay [4], in assay [5] and in [9] was “inactive” throughout. Also, the Potency result in assay [10] and in assay [8] was “inactive” in each case.

As to `C=Cc1ccccc1C=C`, the Potency result in [1], in [2], in assay [3], in assay [4], in assay [5] and in assay [6] was “inactive” each time. For the same compound, the Potency entry in assay [9], in assay [7], in assay [10] and in assay [8] was “inactive” in each case.

Turning to `[Cl][Pt-2]([Cl])([Cl])[Cl]`, the Potency result in [1], in assay [2], in assay [3], in assay [4], in assay [5] and in [6] was “inactive” in each case. Also, the Potency entry in assay [9], in [10] and in assay [8] was “inactive” throughout.

Consider `COC(C)=O`, for which the Potency result in assay [1], in assay [2], in assay [3], in assay [4], in assay [5] and in [6] was “inactive” in each case. Further, the Potency result in assay [9] and in [7] was “inactive” throughout.

On to `CCCCCCCCCCCCOC(=O)c1ccc(O)cc1`, for which the Potency is 34.9 µM (active) in assay [1], 44 µM (active) in assay [5] and 49.3 µM (active) in [6]. The Potency entry in assay [2], in [3], in assay [4] and in assay [8] was “inactive” throughout.

`CC(C)(C)NSc1nc2ccccc2s1`: the Potency result in [1], in assay [2], in [3], in assay [4], in assay [7] and in assay [10] was “inactive” in each case.

As to `CCOc1ccc2ccccc2c1C(=O)N[C@@H]1C(=O)N2[C@@H]1SC(C)(C)[C@@H]2C(=O)O`, the Potency result in assay [1], in assay [2], in assay [3], in assay [4], in [9] and in assay [7] was “inactive” throughout. The Potency result in assay [10] and in [8] was “inactive” in each case.

In the case of `O=S(=O)(O)c1ccc(Nc2nc(Nc3ccc(/C=C/c4ccc(Nc5nc(Nc6ccc(S(=O)(=O)O)cc6)nc(N(CCO)CCO)n5)cc4S(=O)(=O)O)c(S(=O)(=O)O)c3)nc(N(CCO)CCO)n2)cc1`, the Potency result in [1], in [3] and in [7] was “inactive” in each case. The Potency in assay [2] was 33.1 µM (active); in [9] it was 33.1 µM (active); in assay [10], 13.2 µM (active).

Take `CCOC(=O)c1ccc(C2CCC(NC[C@H](O)COc3ccc(O)c(NS(C)(=O)=O)c3)CC2)cc1` (stereo partly specified): the Potency in assay [1] and in assay [6] was 35.9 µM (active) in each case. Besides, the Potency entry in [2] and in [9] was “inactive” each time.

Regarding `CCCC(=O)OC(C)(C)Cc1ccccc1`, the Potency result in [1] and in assay [3] was “inactive” in each case.

In the case of `C/C=C/C=C/COC(=O)C(C)C`, the Potency result in assay [1], in assay [3], in [4], in [5], in [6] and in assay [7] was “inactive” throughout. Besides, the Potency entry in [10] and in assay [8] was “inactive” throughout.

`COC(=O)Nc1nc2ccc(C(=O)c3ccccc3)cc2[nH]1`: the Potency entry in assay [1], in assay [3], in assay [4], in assay [6], in [9] and in assay [7] was “inactive” each time. The Potency entry in assay [10] is “inactive”. Also, the Potency in assay [5] was 1.06 µM (active).

Consider `Cc1cccc2cccnc12`, for which the Potency entry in assay [1], in assay [2], in assay [3], in assay [4], in assay [7] and in assay [8] was “inactive” in each case.

For the compound `O=c1c(O)c(-c2ccc(O)cc2O)oc2cc(O)cc(O)c12`, the Potency result in [1], in assay [2], in [6], in assay [9] and in assay [7] was “inactive” in each case.

For `CC/C=C\CCCCCO`, the Potency result in assay [1], in [2], in assay [3], in [4], in [6] and in [10] was “inactive” throughout. Besides, the Potency result in [8] was “inactive”.

In the case of `Oc1cc(Cl)cc(Cl)c1Cl`, the Potency entry in [1], in assay [2], in assay [3], in [6], in assay [10] and in [8] was “inactive” in each case.

With `Cc1cccc(C)c1NC(=O)c1ccc(N)cc1`, the Potency result in [1], in [2], in assay [3], in [10] and in assay [8] was “inactive” throughout.

With `Cc1cc(C(C)(C)C)cc(C)c1CC1=NCCN1`, the Potency entry in [1], in assay [2], in assay [3], in assay [5], in assay [6] and in assay [9] was “inactive” in each case.

As to `O=C1CCc2cc(OCCCCc3nnnn3C3CCCCC3)ccc2N1`, the Potency entry in assay [1], in assay [3], in [4], in assay [5], in assay [6] and in [9] was “inactive” in each case. Besides, the Potency entry in assay [7] and in assay [8] was “inactive” throughout.

Consider `CC(CCc1ccccc1)NCC(O)c1ccc(O)c(C(N)=O)c1` (stereo unspecified), for which the Potency result in [1], in assay [2], in assay [4], in [6] and in assay [9] was “inactive” in each case.

In the case of `COc1cc(C)ccc1O`, the Potency entry in assay [1], in [2], in assay [3], in [4], in [7] and in assay [10] was “inactive” each time. For the same compound, in assay [8], the Potency entry is “inactive”.

(Values after PubChem BioAssay (Tox21).)
